{"source": "PubChem BioAssay AID703", "about": "(NMMLSC, 2007)", "biological_target": "Integrin alpha-4 (Homo sapiens) (UniProt P13612)", "sequence (P13612 whole entry, looked up)": "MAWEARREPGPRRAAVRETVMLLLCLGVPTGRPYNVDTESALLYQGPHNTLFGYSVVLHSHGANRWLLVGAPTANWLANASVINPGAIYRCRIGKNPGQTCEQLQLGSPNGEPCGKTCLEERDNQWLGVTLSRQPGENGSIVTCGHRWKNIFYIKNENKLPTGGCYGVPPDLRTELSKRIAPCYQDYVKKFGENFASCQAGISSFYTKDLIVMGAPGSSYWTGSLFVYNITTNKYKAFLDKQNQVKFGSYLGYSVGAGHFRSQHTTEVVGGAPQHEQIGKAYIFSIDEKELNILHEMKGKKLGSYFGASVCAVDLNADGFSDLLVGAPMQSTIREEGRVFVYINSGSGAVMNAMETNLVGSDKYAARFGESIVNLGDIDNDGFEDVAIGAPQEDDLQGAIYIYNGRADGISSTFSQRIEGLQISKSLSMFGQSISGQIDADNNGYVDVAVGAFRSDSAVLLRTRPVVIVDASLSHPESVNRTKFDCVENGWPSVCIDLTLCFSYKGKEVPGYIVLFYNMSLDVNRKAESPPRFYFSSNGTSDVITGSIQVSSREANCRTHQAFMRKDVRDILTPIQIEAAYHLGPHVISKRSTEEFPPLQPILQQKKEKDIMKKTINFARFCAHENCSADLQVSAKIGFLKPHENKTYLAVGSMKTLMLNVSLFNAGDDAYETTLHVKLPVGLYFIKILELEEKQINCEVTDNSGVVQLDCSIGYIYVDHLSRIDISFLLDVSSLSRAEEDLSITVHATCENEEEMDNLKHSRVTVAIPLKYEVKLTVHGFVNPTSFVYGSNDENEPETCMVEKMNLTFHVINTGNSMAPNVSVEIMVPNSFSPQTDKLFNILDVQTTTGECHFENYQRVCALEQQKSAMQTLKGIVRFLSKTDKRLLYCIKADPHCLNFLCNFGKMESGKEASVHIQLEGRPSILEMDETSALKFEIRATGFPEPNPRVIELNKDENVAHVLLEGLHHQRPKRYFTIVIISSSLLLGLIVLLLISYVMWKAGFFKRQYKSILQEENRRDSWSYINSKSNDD", "experiment": "enhancers of LDV-FITC binding to VLA-4, dose response, cell-based, flow cytometry (AID 703)", "conditions": "Jurkat cells, active compounds read high", "note": "Values without a mark were called inactive. How the calls were made is not given here.", "data": [{"smiles": "O=c1c2ccccc2[se]n1-c1ccccc1", "values": [{"measurement": "activation at 0 C", "value": 0}]}]}
